Assay [1] has as its target Transient receptor potential cation channel subfamily V member 1 (Homo sapiens) (UniProt Q8NER1). The experiment in a line: HTS Assay for Compounds that Act as Enhancers of the Vanilloid Receptor 1 (AID 488979). Further: 0% is about no effect. A digest of the protocol:
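Calcium influx kinetics via Fluo-8 (480/520 nm) in TRPV1-expressing cells, 2000/well cultured overnight at 35.5C. Compound-alone read 3 min (agonist phase), followed by EC20 capsaicin challenge for 2 min (enhancer phase).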

Assay [2] concerns the target Thyrotropin receptor (Homo sapiens) (UniProt P16473). Put plainly: qHTS Assay for Antagonists of the Thyroid Stimulating Hormone Receptor (AID 488980). Further: series mostly up to about 58 µM; 0% is about no effect. Summed up:
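HEK293 cells transfected with human TSHR, suspended in HEPES-buffered HBSS with 70 uM RO 20-1724, were treated with compounds plus TSH at EC80 (4 nM final). cAMP was measured by competitive HTRF (cryptate anti-cAMP antibody, cAMP-d2 acceptor).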
A general note: Quantitative high-throughput screening tests each substance at several concentrations.

Assay [3] concerns the target D(1A) dopamine receptor (Homo sapiens) (UniProt P21728). The experiment in a line: HTS Assay for Allosteric Agonists of the Human D1 Dopamine Receptor: Primary Screen for Agonists (AID 488981). Further: potency means the concentration at half of the fitted maximal effect. On activation: 0% is about no effect. A digest of the protocol: (§1)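 Calcium flux in an inducible, force-coupled HEK293 Trex D1 line (overnight at 30 C): agonist mode is the 180 s kinetic read after compound; potentiator mode is the following 180 s read after dopamine at EC20.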

Assay [4] shares this target. Put plainly: HTS Assay for Allosteric Agonists of the Human D1 Dopamine Receptor: Primary Screen for Antagonists (AID 488983).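 Further: calcium flux response to an EC80 dopamine challenge measured with no-wash dye; on the % scale 0 is the no-effect control and ±100 the full control effect; nearly all actives have a fitted effect of over 65% in size.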 Summed up:
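Calcium flux readout, no-wash dye, inducible HEK293 T-REx D1 line (force-coupled). Compound added after 10 s baseline, 180 s kinetic read; then dopamine at EC80, further 180 s read.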

Assay [5] can be described thus: Validation screen for small molecules that induce genotoxicity in human embryonic kidney (HEK293T) cells expressing luciferase-tagged ELG1 (AID 493106). Further: 0% is about no effect. A digest of the protocol:
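qHTS format; 2,000 HEK293T ELG1-luc cells/well; 23 nL compound via pin tool; 16 hr, 37 °C/5% CO2; ONE-Glo, 30 min RT; luminescence read.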

The target of assay [6] is ATPase family AAA domain-containing protein 5 (Homo sapiens) (UniProt Q96QE3). Put plainly: Validation screen for small molecules that inhibit ELG1-dependent DNA repair in human embryonic kidney (HEK293T) cells expressing luciferase-tagged ELG1 (AID 493107).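 Further: cells co-treated with the DNA-damaging agent 5-fluorouridine alongside compound; series mostly up to about 46 µM; on the % scale 0 is the no-effect control and ±100 the full control effect; inhibitors lower the ELG1-luciferase luminescence signal; nearly all actives have a fitted effect of over 70% in size.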 Summed up:
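ELG1-luciferase HEK293T reporter; 5-fluorouridine + compound/DMSO, 16 hr, 37 °C, 5% CO2; ONE-Glo 30 min RT; luminescence read, qHTS format.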

Assay [7] addresses Thyrotropin-releasing hormone receptor (Homo sapiens) (UniProt P34981). Put plainly: qHTS for Small Molecule Agonists and Allosteric Enhancers of Human TRH Receptor: Validation Screen for Agonists (AID 493127;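 active means calcium activation more than 3 SD above the typical response in the agonist read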;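 further: intracellular calcium rise by fluo-8 fluorescence before TRH EC20 addition; 0% is about no effect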). The settings on record: TRH receptor agonist cell assay; at 2 µM; stronger effect = higher value. Summed up:
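Read-out: intracellular calcium release measured kinetically by FDSS (fluo-8, ex 480/em 530 nm), 1 reading/s after a 10-cycle baseline. TRHR cells, 2000/well, cultured 18 h at 33.5C, dye-loaded at room temp. Compound-evoked positive calcium signal flags agonists.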

Assay [8] is described as follows: Nrf2 qHTS screen for inhibitors: Validation (AID 493153; active means well fitted inhibition curve with a large enough effect in the main read-out, with a control signal flat, not every such curve was filed as active). The following applies: Potency: luciferase luminescence; viability change: measured here: cytotoxicity max response. Summed up: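 Concentration-response test in A549 ARE_Fluc reporter cells (5% FBS OPTI-MEM), compound exposure 18-24 h at 37°C, 5% CO2. Cell viability measured first by CellTiter-Fluor fluorescence; ARE-driven luciferase luminescence then measured as Nrf2 activity.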

Assay [9] in a line: qHTS for Inhibitors of Cell Surface uPA Generation: Validation Assay (AID 493164).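 Further: RAW 264.7 macrophage cells exposed to compound for 18 h; 0% is about no effect.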 A digest of the protocol:
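Compounds are titrated over seven points (2.45 nM–38.3 uM final) onto pre-plated RAW 264.7 cells and incubated for 18 h. Retained intracellular ATP, measured with ATP-Lite, indicates blocked lethal factor entry.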

Assay [10] concerns the target Galactokinase (Homo sapiens) (UniProt P51570). The experiment in a line: qHTS Validation Assay for Inhibitors of Human Galactokinase (GALK) (AID 493189). Further: 0% is about no effect. Summed up:
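GALK (5 nM) with 35 uM ATP and 100 uM galactose in HEPES pH8.0, MgCl2, NaCl, DTT, BSA; 1 h at room temperature. Residual ATP read by Kinase-Glo Plus luminescence after 10 min.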

Assay [11] can be described thus: Validation screen for small molecules that induce DNA re-replication in SW480 colon adenocarcinoma cells (AID 504364). Further: 0% is about no effect. A digest of the protocol:
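Read-out: total Hoechst intensity of nuclei by fluorescence scanning imager; hits raise the fraction of nuclei with elevated DNA content. Cells received compound for 48 hr at 37 C before a 40 min stain.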

The target of assay [12] is Peptidyl-prolyl cis-trans isomerase NIMA-interacting 1 (Homo sapiens) (UniProt Q13526). Put plainly: qHTS Validation Assay to Find Inhibitors of Pin1 (AID 504536; active means well fitted inhibition curve with a large enough effect in the polarisation, with a control signal flat, not every such curve was filed as active; the % refers to the polarisation;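 further: 0% = full Pin1 enzyme wells and -100% = no-enzyme wells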). A digest of the protocol: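 Fluorescence polarization competition: compounds (titration) displace HiFluor-488-labeled Pin1-1b peptide from Pin1 (0.3 uM final) in pH 7.5 HEPES buffer with DTT, 10 min at room temperature; %Activity normalized to no-enzyme wells, curves fitted.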
Peptidyl-prolyl cis-trans isomerase NIMA-interacting 1 (Homo sapiens), sequence (Q13526 whole entry, looked up): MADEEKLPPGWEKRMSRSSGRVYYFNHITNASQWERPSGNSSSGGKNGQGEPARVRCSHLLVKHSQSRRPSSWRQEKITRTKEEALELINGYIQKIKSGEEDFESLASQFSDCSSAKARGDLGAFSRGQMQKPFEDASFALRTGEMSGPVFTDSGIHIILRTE

The target of assay [13] is Phosphoglycerate kinase, glycosomal (Trypanosoma brucei brucei) (UniProt P07378). The experiment in a line: qHTS Validation Assay to Find Inhibitors of Phosphoglycerate Kinase (AID 504547).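 Further: control wells lack PGK and mark full inhibition.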 A digest of the protocol: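 Luminescence end-point (Kinase-Glo Plus, 10 min) after a 60 min room-temperature coupled reaction. GAPDH at 100nM final supplies 1,3-BPG to PGK. Buffer: 100mM TEA pH 7.6, 5mM MgCl2, 0.01% Tween-20. Wells lacking PGK served as controls.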
Phosphoglycerate kinase, glycosomal (Trypanosoma brucei brucei), sequence (P07378 whole entry, looked up): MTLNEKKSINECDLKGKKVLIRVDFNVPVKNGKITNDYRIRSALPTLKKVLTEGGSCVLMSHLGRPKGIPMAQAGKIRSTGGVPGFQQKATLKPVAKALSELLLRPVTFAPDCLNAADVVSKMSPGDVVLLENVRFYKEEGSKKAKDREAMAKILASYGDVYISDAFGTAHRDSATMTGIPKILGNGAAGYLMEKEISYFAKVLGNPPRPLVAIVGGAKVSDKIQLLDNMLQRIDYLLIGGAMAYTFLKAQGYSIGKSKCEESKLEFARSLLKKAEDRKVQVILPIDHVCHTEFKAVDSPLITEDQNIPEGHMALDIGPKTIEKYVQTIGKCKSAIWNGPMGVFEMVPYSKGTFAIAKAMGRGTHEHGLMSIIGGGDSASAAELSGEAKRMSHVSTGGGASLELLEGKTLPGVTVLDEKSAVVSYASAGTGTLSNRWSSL

For assay [14], the target named is phosphoglycerate mutase (Leishmania major) (UniProt Q4Q090). The experiment in a line: qHTS Validation Assay to Find Inhibitors of Phosphoglycerate Mutase (AID 504548).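 Further: end-point luminescence from Kinase-GloPlus after the PGAM reaction; series mostly up to about 58 µM; on the % scale 0 is the no-effect control and ±100 the full control effect.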 The settings on record: Potency: inhibition qHTS. Summed up: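 Inhibition of L. major PGAM was assessed by Kinase-GloPlus luminescence following a 45-minute room-temperature reaction with enzyme at 1.25nM final.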
phosphoglycerate mutase (Leishmania major), sequence (Q4Q090 1-553): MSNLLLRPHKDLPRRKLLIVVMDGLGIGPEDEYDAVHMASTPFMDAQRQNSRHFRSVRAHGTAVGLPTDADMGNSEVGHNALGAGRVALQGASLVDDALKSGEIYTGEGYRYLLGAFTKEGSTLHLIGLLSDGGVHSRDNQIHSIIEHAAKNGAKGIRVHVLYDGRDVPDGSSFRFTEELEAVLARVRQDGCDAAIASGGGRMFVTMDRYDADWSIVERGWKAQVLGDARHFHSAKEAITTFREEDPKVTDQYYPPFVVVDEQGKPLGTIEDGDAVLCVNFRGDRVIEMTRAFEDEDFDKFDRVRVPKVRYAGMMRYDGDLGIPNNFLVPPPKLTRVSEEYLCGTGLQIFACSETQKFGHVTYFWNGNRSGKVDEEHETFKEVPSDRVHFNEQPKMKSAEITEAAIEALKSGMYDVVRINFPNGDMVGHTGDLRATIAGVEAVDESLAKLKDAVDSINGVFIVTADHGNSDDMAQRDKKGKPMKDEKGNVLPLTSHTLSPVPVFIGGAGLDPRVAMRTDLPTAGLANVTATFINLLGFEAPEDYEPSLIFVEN

Assay [15] concerns the target Ubiquitin carboxyl-terminal hydrolase 1 (Homo sapiens) (UniProt O94782). The experiment in a line: Inhibitors of USP1/UAF1: Pilot qHTS (AID 504865). Further: nearly all actives have a fitted effect of over 35% in size. Further: potency means the concentration at half of the fitted maximal effect. Summed up:
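USP1/UAF1 complex (1nM) preincubated with compound 15 min at room temperature, then Ub-Rho substrate (150nM final) added. Fluorescence read kinetically at 480/540 nm, 6 reads every 60 seconds. Buffer: 50mM HEPES pH 7.8, 0.5mM EDTA, 0.1 mg/ml BSA, 1mM TCEP, 0.01% Tween-20.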

The nature of assay [16]: qHTS for Inhibitors of ATXN expression: Validation (AID 588378). Further: series mostly up to about 57 µM; on the % scale 0 is the no-effect control and ±100 the full control effect; nearly all actives have a fitted effect of over 75% in size. A digest of the protocol: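 Luminescence from an ATXN2-FFLuc reporter in HEK293 cells served as read-out after 24 h compound treatment at 37 degrees C; CellTiter-Fluor fluorescence was recorded first to assess viability.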
Assay [17] is described as follows: qHTS for Inhibitors of ATXN expression: Validation of Cytotoxic Assay (AID 588349). Further: on the % scale 0 is the no-effect control and ±100 the full control effect. A digest of the protocol: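 Cytotoxicity counter-screen: HEK293 cells exposed to compound titrations, 72 hr, 37 degrees C. Read-out is intracellular ATP (CellTiter Glo luminescence) as a viability measure.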
The target of assay [18] is D(1A) dopamine receptor (Homo sapiens) (UniProt P21728). Put plainly: HTS Assay for Allosteric Agonists of the Human D1 Dopamine Receptor: Primary Screen for Potentiators (AID 488982). Further: 0% is about no effect. Summed up: as §1
D(1A) dopamine receptor (Homo sapiens), sequence (P21728 whole entry, looked up): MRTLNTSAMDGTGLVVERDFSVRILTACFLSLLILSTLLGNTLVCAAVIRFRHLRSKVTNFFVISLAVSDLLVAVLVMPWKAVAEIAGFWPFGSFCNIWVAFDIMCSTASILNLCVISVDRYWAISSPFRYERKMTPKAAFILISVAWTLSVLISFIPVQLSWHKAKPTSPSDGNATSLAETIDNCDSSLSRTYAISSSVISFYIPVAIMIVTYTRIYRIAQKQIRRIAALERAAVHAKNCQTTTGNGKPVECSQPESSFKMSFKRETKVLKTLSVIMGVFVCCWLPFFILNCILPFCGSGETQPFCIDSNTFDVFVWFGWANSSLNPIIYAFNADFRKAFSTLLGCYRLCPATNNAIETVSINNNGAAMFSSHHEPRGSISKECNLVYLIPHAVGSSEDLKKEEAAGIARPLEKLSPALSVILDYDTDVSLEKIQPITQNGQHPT

Records with an inconclusive call do not appear. The source made the active and inactive calls. Unless noted, the call rests on the fitted dose curve; in most records, active means well fitted curve in the direction sought with a large enough effect; inconclusive means small, poorly fitted or top-dose-only effect, or another doubt; inactive means no such curve, though single readings can be large; an effect the other way counts as inactive or inconclusive.

Thyrotropin receptor (Homo sapiens), sequence (P16473 whole entry, looked up): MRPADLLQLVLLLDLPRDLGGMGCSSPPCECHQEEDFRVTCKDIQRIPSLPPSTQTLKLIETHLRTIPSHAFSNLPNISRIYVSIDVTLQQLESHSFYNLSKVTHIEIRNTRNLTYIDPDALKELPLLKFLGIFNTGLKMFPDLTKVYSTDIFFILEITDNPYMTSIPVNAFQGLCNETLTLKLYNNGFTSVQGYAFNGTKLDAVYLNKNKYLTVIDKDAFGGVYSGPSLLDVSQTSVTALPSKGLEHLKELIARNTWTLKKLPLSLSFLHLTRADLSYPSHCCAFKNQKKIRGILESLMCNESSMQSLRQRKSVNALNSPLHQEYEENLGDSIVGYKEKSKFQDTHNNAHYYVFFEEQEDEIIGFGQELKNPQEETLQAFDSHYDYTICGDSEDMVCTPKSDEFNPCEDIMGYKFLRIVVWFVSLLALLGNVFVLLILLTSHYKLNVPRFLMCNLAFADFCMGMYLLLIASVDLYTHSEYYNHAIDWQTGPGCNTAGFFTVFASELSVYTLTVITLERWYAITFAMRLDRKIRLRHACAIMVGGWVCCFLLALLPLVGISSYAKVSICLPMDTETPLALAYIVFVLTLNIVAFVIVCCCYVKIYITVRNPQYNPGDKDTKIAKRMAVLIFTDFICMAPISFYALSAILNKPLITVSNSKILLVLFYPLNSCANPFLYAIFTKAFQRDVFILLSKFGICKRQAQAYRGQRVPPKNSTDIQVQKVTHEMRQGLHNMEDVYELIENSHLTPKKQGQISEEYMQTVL
Transient receptor potential cation channel subfamily V member 1 (Homo sapiens), sequence (Q8NER1 whole entry, looked up): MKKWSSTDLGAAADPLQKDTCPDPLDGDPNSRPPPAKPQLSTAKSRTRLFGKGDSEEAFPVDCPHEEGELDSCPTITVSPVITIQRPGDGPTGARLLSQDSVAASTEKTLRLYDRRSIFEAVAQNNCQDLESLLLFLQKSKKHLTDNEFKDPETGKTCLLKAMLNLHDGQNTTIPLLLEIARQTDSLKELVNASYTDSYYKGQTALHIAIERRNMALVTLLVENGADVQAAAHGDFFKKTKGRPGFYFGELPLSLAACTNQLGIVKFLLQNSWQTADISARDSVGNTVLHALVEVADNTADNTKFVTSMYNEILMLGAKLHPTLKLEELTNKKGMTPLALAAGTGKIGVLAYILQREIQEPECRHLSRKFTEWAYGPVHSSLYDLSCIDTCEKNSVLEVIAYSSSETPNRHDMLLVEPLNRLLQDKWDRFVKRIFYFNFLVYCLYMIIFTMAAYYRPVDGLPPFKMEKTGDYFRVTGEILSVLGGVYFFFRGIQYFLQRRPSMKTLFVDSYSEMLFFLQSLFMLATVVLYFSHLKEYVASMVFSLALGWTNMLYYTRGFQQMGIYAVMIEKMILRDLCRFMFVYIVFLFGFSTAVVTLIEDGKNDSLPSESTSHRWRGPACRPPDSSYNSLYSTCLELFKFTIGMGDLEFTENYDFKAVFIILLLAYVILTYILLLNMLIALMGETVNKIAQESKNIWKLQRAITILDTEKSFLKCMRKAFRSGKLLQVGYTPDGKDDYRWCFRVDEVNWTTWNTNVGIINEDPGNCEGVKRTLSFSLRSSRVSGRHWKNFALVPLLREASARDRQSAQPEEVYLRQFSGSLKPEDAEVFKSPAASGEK
Thyrotropin-releasing hormone receptor (Homo sapiens), sequence (P34981 whole entry, looked up): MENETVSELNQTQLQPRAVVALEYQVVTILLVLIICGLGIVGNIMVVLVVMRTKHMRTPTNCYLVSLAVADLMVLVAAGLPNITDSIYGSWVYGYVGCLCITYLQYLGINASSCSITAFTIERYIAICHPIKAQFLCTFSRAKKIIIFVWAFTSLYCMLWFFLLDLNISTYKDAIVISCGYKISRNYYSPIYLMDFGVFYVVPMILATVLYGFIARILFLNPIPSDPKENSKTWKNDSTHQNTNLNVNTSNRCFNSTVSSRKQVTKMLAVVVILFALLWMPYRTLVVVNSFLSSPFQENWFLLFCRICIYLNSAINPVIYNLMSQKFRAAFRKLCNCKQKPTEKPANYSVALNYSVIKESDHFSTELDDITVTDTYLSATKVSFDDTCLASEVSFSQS
Ubiquitin carboxyl-terminal hydrolase 1 (Homo sapiens), sequence (O94782 whole entry, looked up): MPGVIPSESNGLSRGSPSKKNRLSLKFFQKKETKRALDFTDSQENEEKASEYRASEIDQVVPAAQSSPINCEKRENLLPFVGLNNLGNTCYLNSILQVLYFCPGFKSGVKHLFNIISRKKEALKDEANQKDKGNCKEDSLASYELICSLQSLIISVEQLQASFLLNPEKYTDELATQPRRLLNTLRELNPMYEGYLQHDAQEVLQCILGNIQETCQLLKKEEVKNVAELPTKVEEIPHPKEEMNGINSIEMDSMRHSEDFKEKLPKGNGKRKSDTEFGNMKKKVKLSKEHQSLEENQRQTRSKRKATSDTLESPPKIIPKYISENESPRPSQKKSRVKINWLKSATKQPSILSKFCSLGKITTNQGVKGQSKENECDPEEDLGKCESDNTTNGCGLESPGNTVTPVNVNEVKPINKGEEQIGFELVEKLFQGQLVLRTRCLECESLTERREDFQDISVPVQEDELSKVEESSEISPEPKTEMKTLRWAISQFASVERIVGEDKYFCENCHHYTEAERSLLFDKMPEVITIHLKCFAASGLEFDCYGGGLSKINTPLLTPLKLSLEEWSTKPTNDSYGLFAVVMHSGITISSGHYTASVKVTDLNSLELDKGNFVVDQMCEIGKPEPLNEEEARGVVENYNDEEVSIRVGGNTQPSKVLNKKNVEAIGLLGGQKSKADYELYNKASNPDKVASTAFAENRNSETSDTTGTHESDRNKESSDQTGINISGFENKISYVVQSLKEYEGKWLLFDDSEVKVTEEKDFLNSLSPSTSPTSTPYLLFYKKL
Galactokinase (Homo sapiens), sequence (P51570 whole entry, looked up): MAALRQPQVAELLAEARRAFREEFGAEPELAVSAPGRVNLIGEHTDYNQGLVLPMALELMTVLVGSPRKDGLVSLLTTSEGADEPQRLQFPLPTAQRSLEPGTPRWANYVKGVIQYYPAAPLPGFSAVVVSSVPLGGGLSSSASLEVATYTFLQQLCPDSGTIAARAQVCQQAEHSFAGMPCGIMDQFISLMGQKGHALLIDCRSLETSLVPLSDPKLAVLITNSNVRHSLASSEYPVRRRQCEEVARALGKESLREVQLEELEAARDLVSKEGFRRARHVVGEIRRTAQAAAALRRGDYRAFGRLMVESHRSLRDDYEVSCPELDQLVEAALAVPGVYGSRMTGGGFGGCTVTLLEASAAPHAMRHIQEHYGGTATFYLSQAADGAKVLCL

Take `CC(C)(CO)Cc1cc(C(C)(C)C)c(O)c(C(C)(C)C)c1`: the result in assay [1], in assay [2] and in assay [9] was inactive. Moreover, the Potency in [3] was 15.8 µM (active). Moreover, the Potency entry in assay [4], in [5], in [6], in assay [8], in assay [10] and in assay [11] was “inactive” throughout. Besides, the Potency entry in assay [12], in assay [13] and in assay [14] was “inactive” throughout. Also, in [7], the activation is -13.9% (inactive). Besides, the viability change in assay [8] came out at 10.3%.
Take `CCCn1c(=O)c2c(ncn2C)n(CCC)c1=O`: the result in [1], in assay [2] and in [9] was inactive. In addition, the Potency result in assay [3], in assay [4], in [5], in assay [6], in assay [8] and in assay [10] was “inactive” each time. For the same molecule, the Potency result in assay [11], in [12], in assay [13], in [14], in assay [15] and in assay [16] was “inactive” in each case. The activation in assay [7] is 0.5% (inactive). In addition, in assay [8], the viability change worked out at 3.43%.
Turning to `COC1(C2=NCCN2)COc2ccccc2O1` (stereo not given), the outcome in assay [1], in [2] and in assay [9] was inactive. Also, the Potency result in assay [3], in [4], in [5], in [6], in assay [8] and in [10] was “inactive” in each case. The Potency result in [11], in [12], in [13], in [14], in [15] and in [17] was “inactive” in each case. For the same molecule, the Potency entry in [16] was “inactive”. Moreover, the activation in assay [7] is 1.62% (inactive). The viability change in assay [8] is -0.853%.
Consider `CC(=O)O[C@H]1CC2(C)[C@@H](C[C@@H](O)[C@H]3[C@@]4(C)CC[C@@H](O)[C@@H](C)[C@@H]4CC[C@@]32C)C1=C(CCC=C(C)C)C(=O)O` (stereo not given in full), for which the outcome in [1], in assay [2] and in assay [9] was inactive. Also, the Potency entry in [3], in assay [4], in assay [5], in [6], in assay [8] and in assay [10] was “inactive” each time. For the same molecule, the Potency entry in [11], in assay [12], in assay [13], in [14], in assay [15] and in assay [17] was “inactive” in each case. The Potency result in assay [16] was “inactive”. Further, the activation in assay [7] was 1.06% (inactive). Moreover, the viability change in [8] was -4.76%.
Turning to `CCCc1c(OCCCOc2ccc(OCC(=O)O)cc2)ccc(C(C)=O)c1O`, the result in [1] and in assay [2] was inactive. Moreover, the Potency entry in assay [3], in assay [18], in [6], in assay [10], in assay [11] and in assay [12] was “inactive” in each case. Further, the Potency entry in [13], in [14], in assay [17] and in assay [16] was “inactive” throughout. Also, the Potency in [15] was 79.4 µM (active).
Turning to `CCN(c1nc(N)c(C(=O)N=C(N)N)nc1Cl)C(C)C`, the outcome in assay [1], in [2] and in assay [9] was inactive. Moreover, the Potency result in assay [3], in [18], in assay [5], in [6], in assay [8] and in assay [10] was “inactive” throughout. For the same molecule, the Potency result in assay [11], in [12], in [14], in [15], in assay [17] and in assay [16] was “inactive” each time. The activation in assay [7] was 2.31% (inactive). In assay [8], the viability change is -6.66%.
Turning to `C[C@H](NC(=O)/C(C#N)=C/c1ccc(O)c(O)c1)c1ccccc1`, the outcome in [1], in assay [2] and in assay [9] was inactive. Besides, the Potency entry in assay [3], in assay [18], in assay [5], in assay [6], in [8] and in assay [10] was “inactive” in each case. Further, the Potency result in assay [12], in [13], in assay [14] and in assay [15] was “inactive” in each case. Besides, the activation in [7] is -3.19% (inactive). For the same molecule, the viability change in assay [8] was -7.12%.
As for `CNC(=O)c1cc2c(cn1)[nH]c1ccccc12`, the outcome in assay [1], in assay [2] and in [9] was inactive. The Potency entry in [3], in assay [18], in assay [4], in assay [8], in [10] and in [11] was “inactive” in each case. The Potency entry in assay [12], in assay [13], in assay [14], in [15], in [17] and in [16] was “inactive” in each case. Further, the activation in [7] is 0.75% (inactive). For the same molecule, the viability change in assay [8] was -3.36%.

The values above are taken from PubChem BioAssay (NCATS).
